D2 antag = HTS Assay for Allosteric Antagonists of the Human D2 Dopamine Receptor: Primary Screen for Antagonists | AID 485344, 2010 | HEK293 TREx D2 cells, calcium flux, dopamine EC80 | inhibition, % at 10 µM | D(2) dopamine receptor (Homo sapiens), P14416 | 340,000 compounds, 2% hits; in the data active = inhibition above about 30%; inactive = below that, where a call was filed
Target sequence (P14416 whole entry, looked up): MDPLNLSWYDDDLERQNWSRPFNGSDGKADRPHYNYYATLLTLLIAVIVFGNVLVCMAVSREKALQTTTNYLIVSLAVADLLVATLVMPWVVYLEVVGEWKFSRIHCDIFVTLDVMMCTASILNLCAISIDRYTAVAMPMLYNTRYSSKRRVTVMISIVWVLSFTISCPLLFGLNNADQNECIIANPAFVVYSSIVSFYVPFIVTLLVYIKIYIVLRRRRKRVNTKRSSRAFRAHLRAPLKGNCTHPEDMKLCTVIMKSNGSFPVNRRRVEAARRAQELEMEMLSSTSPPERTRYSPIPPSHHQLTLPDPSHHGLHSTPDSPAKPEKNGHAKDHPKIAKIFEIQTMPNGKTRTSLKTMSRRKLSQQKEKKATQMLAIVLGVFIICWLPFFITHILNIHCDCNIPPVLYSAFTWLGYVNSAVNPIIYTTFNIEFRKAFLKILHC
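Calcium flux kinetic readout in an inducible HEK293 TREx D2 line plated overnight at 30 C. After 180 s compound exposure, an EC80 dopamine challenge follows with another 180 s kinetic read to detect antagonism.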
D2 ag-1 = Beta-Arrestin HTS for Positive Allosteric Modulators of the Human D2 Dopamine Receptor: Agonists; 360,000 compounds, 0.084% hits; DiscoveRx PathHunter D2 beta-arrestin, luminescence, 90 min; 100% = 57 uM dopamine signal; activation, % (no concentration beside the values); D(2) dopamine receptor (Homo sapiens), P14416; in the data active = activation above about 40%
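DiscoveRx PathHunter D2 beta-arrestin cells (2,100/well) attached overnight, then compound-stimulated 90 min at 37 C in HBSS/10 mM HEPES/0.1% Tween-20 buffer; beta-galactosidase complementation read by luminescence after 1 h at ambient temperature. Dopamine 57 uM final (EC100) as control.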
D2 PAM-1 = Beta-Arrestin HTS for Positive Allosteric Modulators of the Human D2 Dopamine Receptor: Potentiators; D(2) dopamine receptor (Homo sapiens), P14416; 360,000 compounds, 0.23% hits; DiscoveRx D2 beta-arrestin cells, luminescence, 90 min; 100% = 57 uM dopamine signal; AID 624464, 2012; potentiation, % (test concentration not listed); in the data active = potentiation above about 50%
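PathHunter beta-arrestin assay in DiscoveRx D2 cells. Compounds were added with an EC20 of dopamine (50 nM final) for 90 min at 37 deg C. Luminescence was read 1 h after detection reagent, with 57 uM dopamine as the EC100 control.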
D2 ag-2 = HTS Assay for Allosteric Agonists of the Human D2 Dopamine Receptor: Primary Screen for Agonists. AID 485358, 2010. activation, % at 2 µM. D(2) dopamine receptor (Homo sapiens), P14416. 340,000 compounds, 0.53% hits. HEK293 T-REx D2 cells, calcium flux agonist mode;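 active = activation over 3 SD above normal in the single-dose calcium agonist read, cut at about 30% in these data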
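Tetracycline-induced HEK293 T-REx cells with force-coupled D2 receptor, plated overnight at 30 C, loaded with no-wash calcium dye. After a 10 s baseline, compound was pin-added and calcium flux read kinetically for 180 s; calcium rises flagged agonists.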
D2 PAM-2 = HTS Assay for Positive Allosteric Modulators of the Human D2 Dopamine Receptor: Primary Screen for Potentiators; D(2) dopamine receptor (Homo sapiens), P14416; HEK293 T-REx D2, calcium flux, EC20 dopamine potentiation; potentiation, % at 10 µM; 340,000 compounds, 0.34% hits;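 active = potentiation over 3 SD above the plate norm, cut at about 30% in these data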
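Potentiation of an EC20 dopamine calcium response measured kinetically over 180 s, after a preceding 180 s compound-only read flagging agonists. Cells: inducible Hek293 Trex D2 line, 4000/well, cultured overnight at 30 C before dye loading.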
A number is an active result. Rows were chosen to be rich in hits. Some 2.4% of all compounds tested hit in one or more screens of this group.

How did CC(C)(CNC(=O)c1cc([N+](=O)[O-])ccc1N1CCC(Cc2ccccc2)CC1)N1CCOCC1 do in these assays?
D2 antag: inactive; D2 ag-1: inactive; D2 PAM-1: inactive; D2 ag-2: inactive; D2 PAM-2: inactive

What do the screens show for `COc1ccccc1N1CCN(C(=O)c2ccc(CS(=O)(=O)c3ccccc3OC)o2)CC1`?
D2 antag: inactive; D2 ag-1: inactive; D2 PAM-1: inactive; D2 ag-2: inactive; D2 PAM-2: 47

How did COc1ccc(CCN(C)C2CCCN(C(=O)c3sccc3C)C2)cc1OC (configuration not stated) do in these assays?
D2 antag: 57; D2 ag-1: inactive; D2 PAM-1: inactive; D2 ag-2: inactive; D2 PAM-2: inactive

How did CCc1nnc(NC(=O)CSc2nnc(-c3ccncc3)n2C)s1 do in these assays?
D2 antag: inactive; D2 ag-1: inactive; D2 PAM-1: inactive; D2 ag-2: inactive; D2 PAM-2: 31

What do the screens show for `COc1ccccc1NC(=O)Cn1nnc(C(=O)Nc2ccccc2Br)c1N`?
D2 ag-2: inactive; D2 PAM-2: inactive

Results for CCCN(CC(=O)Nc1ccccc1C)C(=O)Cc1n[nH]c(=O)c2ccccc12 ?
D2 antag: inactive; D2 ag-1: inactive; D2 PAM-1: inactive; D2 ag-2: inactive; D2 PAM-2: inactive

How did Cc1ccc(-c2nc3cc(N)ccc3o2)cc1Br do in these assays?
D2 antag: inactive; D2 ag-1: inactive; D2 PAM-1: inactive; D2 ag-2: inactive; D2 PAM-2: inactive

What do the screens show for `C/C(=N\NC(=S)NCC(C)(C)C)c1cc(F)cc(F)c1O`?
D2 antag: 36.7; D2 ag-1: inactive; D2 PAM-1: inactive; D2 ag-2: inactive; D2 PAM-2: inactive

What do the screens show for `CN(C)c1ccc(N=Cc2nc(-c3ccccc3)oc2O)cc1`?
D2 ag-1: inactive; D2 PAM-1: inactive

What do the screens show for `CCOC(=O)c1c(C)n(-c2ccccc2)c2ccc(OC(=O)c3ccc(OCC)c(OCC)c3)cc12`?
D2 PAM-2: inactive

What do the screens show for `COc1ccccc1C1CCN(Cc2ccc(Cl)c(Cl)c2)CC1`?
D2 antag: 83.7; D2 ag-1: inactive; D2 PAM-1: inactive; D2 ag-2: inactive; D2 PAM-2: inactive

What do the screens show for `CCc1c(O)nc(SCC(=O)N(CC)CC)[nH]c1=O`?
D2 antag: 34; D2 ag-1: inactive; D2 PAM-1: inactive; D2 ag-2: inactive; D2 PAM-2: inactive

How did CCOc1cccc2sc(Cl)nc12 do in these assays?
D2 antag: inactive; D2 ag-1: inactive; D2 PAM-1: inactive; D2 ag-2: inactive; D2 PAM-2: inactive

How did COc1ccccc1N1CCN(CCCOc2ccc(F)cc2)CC1 do in these assays?
D2 antag: 89.3; D2 ag-1: inactive; D2 PAM-1: inactive; D2 ag-2: inactive; D2 PAM-2: inactive

Results for C[C@@H]1CN([C@H](C)CO)C(=O)Cc2cc(NS(=O)(=O)c3cn(C)cn3)ccc2O[C@H]1CN(C)S(=O)(=O)c1ccc(Cl)cc1 ?
D2 ag-1: inactive

What do the screens show for `CC(=O)Nc1ccc(NC(=O)C(C)N(C)CC(=O)Nc2ccccc2Br)cc1` (configuration not stated)?
D2 antag: inactive; D2 ag-1: inactive; D2 PAM-1: inactive; D2 ag-2: inactive; D2 PAM-2: inactive

Results for COc1cc(/C=N/NC(=S)Nc2cccc(S(=O)(=O)N(C)C)c2)cc(OC)c1O ?
D2 antag: inactive; D2 ag-1: inactive; D2 PAM-1: inactive; D2 ag-2: inactive; D2 PAM-2: 40

How did COc1cc(/C=N/Nc2ccc3ccccc3c2)ccc1OC(=O)c1ccco1 do in these assays?
D2 antag: inactive; D2 ag-1: inactive; D2 PAM-1: 51; D2 ag-2: inactive; D2 PAM-2: inactive

How did Cc1ccn(CCNC(=O)C2CCC(=O)N(CCc3ccc(Cl)cc3)C2)n1 (configuration not stated) do in these assays?
D2 antag: inactive; D2 ag-1: inactive; D2 PAM-1: inactive; D2 ag-2: inactive; D2 PAM-2: 35

Results for COc1ccc(C2CC(c3cccs3)=NN2c2ccc(C=O)cc2)cc1 (configuration not stated) ?
D2 antag: inactive; D2 ag-1: inactive; D2 PAM-1: inactive; D2 ag-2: 31.3; D2 PAM-2: inactive

How did O=C(COC(=O)Cc1ccc(Cl)cc1)NCc1ccco1 do in these assays?
D2 ag-1: inactive; D2 PAM-1: inactive

How did Clc1ccc(-c2nc3cc(CN4CCCCC4)ccc3o2)cc1 do in these assays?
D2 antag: inactive; D2 ag-1: inactive; D2 PAM-1: inactive; D2 ag-2: inactive; D2 PAM-2: inactive

Results for COc1ccc(NC(=O)c2cc(S(=O)(=O)N3CCCC3)oc2C)cc1 ?
D2 antag: inactive; D2 ag-1: inactive; D2 PAM-1: inactive; D2 ag-2: inactive; D2 PAM-2: 31

How did O=C(COc1cc2oc(=O)c3c(c2cc1Cl)CCC3)NCCCN1CCCC1=O do in these assays?
D2 antag: inactive; D2 ag-1: inactive; D2 PAM-1: inactive; D2 ag-2: inactive; D2 PAM-2: inactive

What do the screens show for `COC(=O)CN1C(=O)CSc2ccc(S(=O)(=O)Nc3ccc(Cl)cc3C)cc21`?
D2 ag-2: inactive; D2 PAM-2: inactive

How did COc1cc(-c2cc(C(=O)Nc3ccccc3N3CCOCC3)c3ccccc3n2)cc(OC)c1OC do in these assays?
D2 antag: inactive; D2 ag-1: inactive; D2 PAM-1: inactive; D2 ag-2: inactive; D2 PAM-2: 33

Results for COc1ccc(S(=O)(=O)N(C)C)cc1NC(=O)Cc1cccs1 ?
D2 antag: 34.3; D2 ag-1: inactive; D2 PAM-1: inactive; D2 ag-2: inactive; D2 PAM-2: inactive

What do the screens show for `Cc1ccc(C)c(Cn2ncc3ccccc32)c1`?
D2 antag: inactive; D2 ag-1: inactive; D2 PAM-1: inactive; D2 ag-2: inactive; D2 PAM-2: 41

Results for COc1cc(OC)cc(C(=O)N2CCN(C(=O)c3cccc(F)c3)CC2)c1 ?
D2 antag: 31; D2 ag-1: inactive; D2 PAM-1: inactive; D2 ag-2: inactive; D2 PAM-2: inactive

What do the screens show for `O=C(NCCc1ccccc1)c1ccc(CSc2nc3ccncc3n2Cc2cccc(F)c2)cc1`?
D2 PAM-2: inactive

How did O=C1CC(c2ccccc2)Cc2[nH]c(=O)c(-c3nc(-c4ccc(Cl)cc4)cs3)cc21 (configuration not stated) do in these assays?
D2 PAM-2: inactive

What do the screens show for `Cc1ccc2onc(CC(=O)Nc3cc(F)ccc3F)c2c1`?
D2 ag-2: inactive; D2 PAM-2: inactive

Results for COc1ccc(Cn2c(CNC(=O)Cc3cccc([N+](=O)[O-])c3)nc3cccnc32)cc1 ?
D2 ag-2: inactive; D2 PAM-2: inactive

Screening data (PubChem)
